# Screens as filed in PubChem BioAssay.
# A selection: hits, their analogues and other compounds. The true share with any hit is near 19%.
# DT40 TDP1 no CPT – qHTS for Inhibitors of human tyrosyl-DNA phosphodiesterase 1 (TDP1): qHTS in cells in absence of CPT; DT40 Tdp1-/- hTDP1 cells, no CPT, ATP luminescence, 48 h; Potency, µM (series often up to 46.2 µM), inactives show top-dose activity change, negative = growth inhibition, usual class: inhibitors; 15% of 420,000 active; AID 686978, 2013; note: potency is the fitted concentration of half-maximal effect; nearly all actives have a fitted effect of over 55% in size
#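 Luminescent ATP content (CellTiter-Glo) served as the growth readout. Knockout chicken DT40 cells expressing human TDP1 were exposed to compounds without camptothecin for a minimum 48 hr at 37 °C.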
# HT1080-NT tox – kills 2HG-producing HT-1080-NT fibrosarcoma cells; HT-1080-NT fibrosarcoma viability, CellTiter-Glo ATP luminescence, 48 h; Potency, µM (doses to about 46.1 µM), for the others: at the top dose activity, negative = less viability, actives largely listed as cytotoxic; 1.6% of 360,000 active;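 note: NT is the 2HG producing partner of a matched IDH1 knockdown line; potency is the fitted concentration of half-maximal effect; 0% = DMSO-treated cells and -100% = media-only wells without cells; nearly all actives have a fitted effect of over 55% in size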
#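 750 cells/well, RPMI + 5% FBS; 2 h settle, compound pin-transfer, 48 h at 37 degrees C. CellTiter-Glo 10 min RT, luminescence. Normalized to DMSO and media-only wells.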
# IL1B secr inh – blocks inflammasome-driven IL-1 beta release; THP-1 LPS/ATP IL-1B secretion, AlphaLISA, 16 h; stronger effect = lower value; activity change, % at 57.5 µM; 4.7% of 360,000 active; AID 743279; in the data active = activity change below about -50%; inconclusive = mostly about -30% to -49%
#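 Secreted IL-1B measured by AlphaLISA bead assay after 16 h compound exposure of THP-1 cells; compounds (final up to 57.5 uM) added 1 h before LPS (250 ng/mL) and ATP (1.25 mM) stimulation; lower signal means less secretion.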
# TDP1 cell CPT – growth inhibition of DT40 Tdp1-/-;hTDP1 cells with camptothecin (screen for TDP1 inhibitors). chicken DT40 Tdp1-/-;hTDP1 cells + 20 nM CPT, ATP luminescence, 48 h. AID 686979. 12% of 420,000 active. Potency, µM (top dose mostly 46.2 µM), without a hit: top-dose activity change, negative = growth inhibition, actives largely listed as inhibitors; note: potency is the fitted concentration of half-maximal effect; nearly all actives have a fitted effect of over 55% in size
#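 Chicken DT40 Tdp1-/- cells stably complemented with human TDP1 were seeded at 400 cells/well in medium containing 20 nM camptothecin, exposed to pin-transferred compounds, and grown at 37 °C for at least 48 hr. Viability was read as ATP luminescence.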
# HT1080 IDH1KD tx – HT-1080 IDH1 knockdown cell toxicity (counter line). 2% of 360,000 active. HT-1080 IDH1 knockdown viability, ATP luminescence, 48 h. AID 686971. Potency, µM (series often up to 46.1 µM), for the others: at the top dose activity, negative = toxicity, hits mostly cytotoxic;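 note: potency is the fitted concentration of half-maximal effect; 0% = DMSO wells and -100% = cell-free medium wells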
#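 Luminescent ATP read-out (CellTiter-Glo, 10 min at room temperature) after 48 h compound exposure at 37 °C gave viability of IDH1-knockdown HT-1080 cells. Activity was normalised to DMSO and cell-free wells, then fitted as concentration-response curves.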
# uPA surface inh – blocks generation of uPA at the cell surface; 0.31% of 330,000 active; cell surface uPA generation assay, qHTS; Potency, µM (series often up to 38.3 µM), for the others: at the top dose activity change, negative = inhibition, hits mostly inhibitors; active = well fitted inhibition curve with a large enough effect; inconclusive = small, poorly fitted or top-dose-only effect; inactive = no such curve, though single readings can be large or run the other way; tested in mouse RAW 264.7 cells; note: potency is the fitted concentration of half-maximal effect; nearly all actives have a fitted effect of over 55% in size
# * marks the source's active call; other numbers are inactive results; u = inconclusive; x = not tested or not shown. Unless noted, calls come from the whole dose curve; as a rule, active = well fitted curve in the direction sought with a large enough effect; inconclusive = small, poorly fitted or top-dose-only effect, or another doubt; inactive = no such curve, though single readings can be large; an effect the other way counts as inactive or inconclusive. Unless noted, % is set by controls: 0 for no effect and ±100 for the full control effect.
SMILES,DT40 TDP1 no CPT,HT1080-NT tox,IL1B secr inh,TDP1 cell CPT,HT1080 IDH1KD tx,uPA surface inh
Cc1ccc(C(=O)N(C)CCOc2ccccc2)cc1S(=O)(=O)N1CCCCC1,u,-7%,0,18µM*,-5%,-1%
Cc1ccc(NC(=O)c2ccc(C#CC3(O)CCCCC3)cc2)cc1C,16µM*,6%,2,23µM*,3%,x
COc1cccc(C(=O)NCC(=O)N2CCC(C)CC2)c1,-4%,12%,8,1%,18%,2%
CCNc1nc(SCCOc2ccc(C)cc2)nc(N(C)C)n1,21µM*,-18%,41,16µM*,-28%,-4%
CCOC(=O)N/N=C/c1ccc(N(CC)CC)cc1O,5.8µM*,u,8,8.2µM*,9.2µM*,u
COc1ccc(-c2c(C#N)c(SCC(=O)Nc3ccccc3)nc3c2CCCC3)cc1,u,11%,-9,26µM*,-13%,4%
CCOc1cc(C(=S)N2CCOCC2)ccc1OS(=O)(=O)c1ccc(OC)cc1,u,-4%,-29,-4%,-10%,0%
CCOC(=O)C1CCN(C(=O)c2ccc(CNS(=O)(=O)c3ccc(C)cc3)cc2)CC1,u,15%,-15,-8%,18%,-1%
O=C(CN1C(=O)NC2(CCCCCC2)C1=O)N1CCC(Cc2ccccc2)CC1,16µM*,-12%,17,u,-11%,-3%
O=C(COC(=O)CCc1c[nH]c2ccccc12)NC(c1ccccc1)c1ccccc1,u,-2%,14,-22%,-3%,1%
CCOc1ccc(CNC(=O)C2CCN(C(=O)N3CC(C)Oc4ccccc43)CC2)cc1 (stereo not given),u,16%,-16,u,0%,3%
Cc1ccnc(NC(=O)CN(C)S(=O)(=O)c2cccc3nsnc23)c1,7.3µM*,6%,-2,u,3%,4%
CC[C@]12c3[nH]c4ccc(OC)cc4c3CCN1C(=O)C(CC(=O)NCCCN(C)C)C[C@@H]2C(=O)N1CCN(C(=O)c2ccco2)CC1 (stereo not given in full),-9%,16%,-4,-2%,10%,20%
Cc1cccc(-c2sc(Nc3ccccc3)n[n+]2-c2ccccc2)c1,u,-6%,-15,u,-12%,6%
Clc1cccc(N2CCN(c3nc4ccccc4c4nc(-c5cccnc5)nn34)CC2)c1,u,x,x,-8%,x,x
O=C(N/N=C/c1ccc(O)c(O)c1)c1cc(-c2ccccc2)nc2ccccc12,u,-10%,61,8.2µM*,-28%,-13%
O=C(Nc1ccc(Oc2ccccc2)cc1)c1csc([C@H]2C[C@H](O)[C@@H](CO)O2)n1,10µM*,u,46,16µM*,u,x
O=C(N/N=C/c1cccc(O)c1)c1ccccc1O,1%,-24%,-15,2%,-17%,-3%
Cc1ccc(S(=O)(=O)N2CCN(c3nc(-c4cccs4)nc4cccnc34)CC2)cc1,u,x,x,10µM*,x,x
CC1CCN(C(=O)C2CCN(S(=O)(=O)c3cccc4nsnc34)CC2)CC1,-20%,16%,-9,-13%,6%,-19%
Cc1ccc(CN2CCN(C(=O)c3cccc4ccccc34)CC2)cc1,23µM*,-1%,u,u,-8%,-2%
O=C(NCC1CCCO1)c1ccc2c(c1)N(Cc1ccc(Cl)cc1)CCS2 (stereo not given),23µM*,-19%,u,u,-7%,x
c1ccc(-c2nc(NCc3cccnc3)c3ccccc3n2)cc1,-16%,-29%,u,1%,u,x
CCC(=O)N(CCC(Cc1ccccc1)c1ccco1)Cc1ccco1 (stereo not given),15µM*,-7%,-29,18µM*,-11%,-3%
O=C(O)COc1ccc(CCNS(=O)(=O)c2ccccc2)s1,-14%,x,x,3%,x,x
SMILES,DT40 TDP1 no CPT,HT1080-NT tox,IL1B secr inh,TDP1 cell CPT,HT1080 IDH1KD tx,uPA surface inh
COCCNC(=O)c1cn(C)c2ccc(S(=O)(=O)N3CCCCC3)cc2c1=O,u,-7%,6,u,u,u
CCc1nc2c(OCC(=O)c3ccc(F)cc3)cccn2c1N(C)C(=O)c1cccs1,u,1%,-20,u,17%,x
CCOC(=O)C1(Cc2cccc(OC)c2)CCCN(C(=O)c2cc(C)oc2C)C1 (stereo not given),13µM*,-2%,8,21µM*,-3%,-22%
O=C(Nc1ccccc1C(=O)Nc1ccccn1)c1ccc([N+](=O)[O-])cc1,-21%,0%,1,-7%,-5%,-1%
Cc1ccccc1-c1n[nH]c(=S)n1/N=C/c1c(C)nn(-c2ccccc2)c1C,-1%,-1%,-10,-2%,u,-7%
CN(C)c1ccc(/C=[N+](\[O-])C2N(c3ccccc3)C(=S)SC2(C)C)cc1 (stereo not given),-19%,0%,-9,u,-6%,-2%
COc1ccc(-c2nnc(CSc3nc4ccccc4c(=O)n3CC3CCCO3)o2)cc1OC (stereo not given),23µM*,17%,11,u,14%,-1%
CCCCCCCC(=O)Nc1cc(C(=O)NCc2ccc(C)cc2)ccc1N1CCC2(CC1)CC(c1cccc(Br)c1)=NO2,u,9%,0,u,11%,9%
O=C(Nc1nc2c(s1)CCCC2)c1cccc(S(=O)(=O)N2CCCc3ccccc32)c1,23µM*,-5%,37,26µM*,-17%,0%
COc1ccccc1C(=O)Nc1nnc(CCc2ccccc2)s1,u,7.3µM*,-28,u,6.5µM*,-10%
COc1cc(CNC2CCCCCCC2)c(Br)cc1OCCO,-13%,4%,u,-25%,6%,2%
Cc1ccc(-n2c(SCC(=O)O)nc3sc4c(c3c2=O)CCCC4)cc1,9%,-8%,0,9%,-14%,1%
